Compounds without any hit were thinned out: in the full panel of roughly 83,000, 20% have a hit.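 Method: cells in 96-well plates; compound added at one concentration; 48 h incubation; percent growth measured; values under 10 scored active.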 A number with no mark means an inactive call. Active and inactive are the calls of the source.

The experiment relates to HL-60(TB) leukemia. Description: NCI-60 one-dose screen, 48 h (100 = growth as untreated, 0 = no growth, -100 = all killed). As to conditions: 10 µM unless noted.
On to `O=c1cc(N2CCOCC2)oc2c(-c3ccc4c(c3)OCCO4)csc12`, for which the growth is 4.41% (active).
For the molecule `CCC/C=C(/C(C)=O)C(=O)OCC`, the growth was 93.2%.
With `CN(C)c1ccc(C(C#N)(c2ccccc2)c2ccc(N(C)C)cc2)cc1`, the growth is 61.9%.
Take `COc1ccc2nc3cc(Cl)ccc3c(NCCCCCN3CCCCC3)c2c1`: the growth is -42.2% (active).
Next, `CC(C)=CCNc1ncnc2c1ncn2C1OC(COP(=O)(O)O)C(O)C1O` (stereo not given): -38.4% (active).
For `Cc1ccccc1NC(=O)Cc1csc2[n+]1C(=O)/C(=C/c1ccc([N+](=O)[O-])cc1)S2`, the growth was 103%.
Consider `O=C(Cn1cc(CSc2nc3ccccc3o2)nn1)Nc1ccc([N+](=O)[O-])cc1`, for which the growth was 98.2%.
For the molecule `C#CCn1cc(C=C2C(=O)NC(=O)NC2=O)c2cc(Cl)ccc21`, the growth was 59.9%.
On to `CCOC(=O)CSSCC(=O)OCC`, for which the growth was 108%.
In the case of `NC(N)=NN=c1c(=O)c2ccccc2c1=O`, the growth was 95.2%.
Under `C=C1C(=O)O[C@H]2[C@H]1CC/C(COC(=O)/C=C\C(=O)NCc1ccc(Cn3c(=O)sn(CCCl)c3=O)cc1)=C\CC[C@@]1(C)O[C@@H]21` stands -19.4% (active); under `Clc1ccc2c(NCCNc3nc(Cl)nc4ccccc34)ccnc2c1`, -67% (active); under `Cc1onc(-c2ccccc2Cl)c1C(=O)Cl`, 104%.
For the molecule `COc1ccc(/C=C2\N=C(Nc3ccccc3)N(NC(=O)c3ccccn3)C2=O)cc1`, the growth is 97.7%.
Under `COc1cc(NC(=O)c2cc(O)c(CC=C(C)C)c(O)c2)cc2c1O[C@]1(C)CC[C@@H](O)C(C)(C)[C@H]1C2` stands 9.12% (active).
Take `COc1cc(/C=N/O)nc(-c2ccccn2)c1`: the growth was -13.5% (active).
As for `CS(=O)(=O)c1ccc(Cl)c([N+](=O)[O-])c1`, the growth was 14%.
`O=Cc1ccc(F)cc1`: the growth is 103%.
Next, `CCN(CC)c1cc(C)c(Cc2c(OC)ccc3ccccc23)cc1C`: 82.2%.
Turning to `O=C(CI)OCC(COC(=O)CI)OC(=O)CI`, the growth was 53.3%.
Take `COC1=C(OC)C(=O)C(CCCCCCCCCCO)=C(C)C1=O`: the growth is 76.8%.
Next, `CN(C)CCCNc1nc(-c2cccc(C(Cl)(Cl)Cl)c2)nc(C(Cl)(Cl)Cl)n1`: 105%; `COc1ccc(-n2cc(-c3ccc(Cl)c(Cl)c3)[nH]c2=O)cc1OC`: 179%; `COc1ccc2[nH]c(C(=O)OCc3ccc4c(Cl)cc(Cl)c(O)c4n3)cc2c1`: -30.4% (active).
Take `c1ccc2sc(SCCCn3ccnc3)nc2c1`: the growth was 110%.
Regarding `CCOC(=O)n1cnc2c(Cl)ncnc21`, the growth was 106%.
Regarding `O=C(CNCCN1CCOCC1)N1c2cccc3cccc(c23)N(C(=O)CNCCN2CCOCC2)C1c1cn(-c2ccccc2)nc1-c1cccc([N+](=O)[O-])c1`, the growth was 67.6%.
With `ClC1c2ccccc2CCc2ccccc21`, the growth is 122%.
Under `OC(c1ccc(F)c(C(F)(F)F)c1)c1cnccc1NC1CCCCC1` (stereo not given) stands 30.9%; under `O=c1c2cc(F)ccc2sc2c(NCCN3CCOCC3)nc3ccccc3c12`, 65.3%.
Regarding `CCCCC[n+]1ccc(SCC(=O)N(C)c2ccc(Oc3ccccc3)cc2)c2ccccc21`, the growth was 3.74% (active).
Turning to `Clc1ccc(/C=C/c2nc(Nc3ccc(Cl)cc3)c3ccccc3n2)cc1`, the growth is 102%.
As to `Cc1cc(-c2cc(OC(=O)c3ccccc3)ccc2Cl)cc2nnc(Nc3ccc(OCCN4CCCC4)cc3)nc12`, the growth was 116%.
For `O=C1C=CC(=Nc2cc(Br)c(O)c(Br)c2)C=C1`, the growth was 29.9%.
For `CC(C)CCN(CCCNc1c2c(nc3cc(Cl)ccc13)CCCC2)CCC(C)C`, the growth was 70.4%.
As for `N#C/C(C(=O)c1ccccc1)=C1/C(=O)Nc2ccc(Br)cc21`, the growth was 146%.
In the case of `Nc1nonc1-n1nncc1-c1cccnc1`, the growth was 134%.
Next, `Cn1cc(-c2[nH]c3cc(NC(=O)[C@H](N)C4CCCCC4)cc4c3c2C=NNC4=O)cn1`: -55.8% (active).
In the case of `CSCCC(NC(=O)C(Cl)Cl)C(=O)O` (stereo not given), the growth was 98.1%.
Take `C=C1CCC2C3(C)COC(c4cccc(Cl)c4)OC3CCC2(C)C1/C=C/C1=CCOC1=O` (stereo not given): the growth was 33.7%.
